Results on 65 molecules are retold here after PubChem BioAssay AID686979 (National Center for Advancing Translational Sciences (NCATS), 2013).

About 50,000 (12%) of roughly 420,000 compounds were called active. A call without a number means that no potency is given here. Inconclusive results (about 26%) are left out. Calls come from the whole dose curve; as a rule, active = well fitted inhibition curve with a large enough effect; inconclusive = small, poorly fitted or top-dose-only effect; inactive = flat fitted curve, though single readings scatter. This excerpt belongs to a sample that is enriched for actives.
Potency is the fitted concentration of half-maximal effect.

This experiment can be described thus: qHTS for Inhibitors of human tyrosyl-DNA phosphodiesterase 1 (TDP1): qHTS in cells in presence of CPT. Note: nearly all actives have a fitted effect of over 55% in size. The following applies: chicken DT40 Tdp1-/-;hTDP1 cells + 20 nM CPT, ATP luminescence, 48 h; series mostly up to 46.2 µM. An excerpt: Human tyrosyl-DNA phosphodiesterase 1 (TDP1) is a novel repair gene, and we propose to use it as a new target for anticancer drug development. TDP1 is not an essential protein, but under treatment with topoisomerase I poison (camptothecin: CPT), TDP1 works as a critical factor for cell survival. To directly identify novel TDP1 inhibitors active in a cellular environment, we have knocked-out the Tdp1 gene in chicken DT40 cells (Tdp1-/-) and generated a complemented counterpart cells that contains a stable transfection of the human TDP1 gene (Tdp1-/-;hTDP1 cells). For the primary screen, Tdp1-/-;hTDP1 cells will be exposed to small molecules in the presence or absence of CPT, and their growth kinetics will be evaluated after 48 hours by measuring ATP activity. […] The hit compounds will then be evaluated in the presence or absence of CPT using Tdp1-/- cells. […] In tertiary assays, biochemical gel-based assays will be used to assess whether the hit compounds specifically target TDP1. To this end, we have screened this cell line against the MLSMR in two primary screens. In one screen we add CPT and in the other we screen in the absence of CPT; this AID represents the screen where CPT was present. NIH Chemical Genomics Center [NCGC] NIH Molecular Libraries Probe Centers Network [MLPCN] MLPCN Grant: MH095538 Assay Submitter (PI): Yves Pommier, NCI
DT40-hTDP1 cells with 20 nM Camptothecin (add 20 microL of 1 mM CPT stock in 1 L of cell culture medium) were dispensed at 400 cells/5microL/well in tissue culture treated 1536-well white wall/solid bottom assay plates (Greiner Bio-One North America, NC, U.S.A.) using a Multidrop Combi 8 channel dispenser (Thermo Fisher, Waltham, MA, USA). 23 nL compounds and controls were transferred using the pin tool (Kalypsys, San Diego, CA, USA) to the assay plates. The assay plates were then incubated at 37 masculineC for a minimum 48 hr. Three microL of Cell Titer Glo solution was added to the plates and incubated at RT in dark for 30 min. Luminescence was read using ViewLux (Perkin Elmer) with 1 sec exposure slow speed, high gain and 2x binning.
(Quantitative high-throughput screening tests each substance at several concentrations.)
On to `Cc1cn([C@H]2C[C@H](O)[C@@H](/C=C/C(=O)NCCCc3ccccc3)O2)c(=O)[nH]c1=O`, for which the Potency entry was “inactive”.

Regarding `O=[N+]([O-])c1ccc2nc(-c3ccccn3)[nH]c2c1`, the Potency was 0.651 µM (active). Under `CCc1ccc2oc(-c3ccc(NC(=O)c4cc5ccccc5o4)cc3)nc2c1` stands “inactive”. For `O=NN(CCCl)C(=O)NCCc1cccc[n+]1[O-]` the value was “inactive”; for `O=C(c1ccc(Cl)cc1)N1N=C(c2ccccn2)CC1(O)C(F)(F)F` (stereo not given), 25.9 µM (active). For `Cc1cc(C(=O)N/N=C/c2ccc(N3CCOCC3)cc2)c(C)o1` the value was “inactive”; for `O=P(O)(O)OC[C@H](O)CO`, “inactive”; for `Cc1nnc(N/N=C/c2cccs2)[nH]c1=O`, “inactive”. On to `CCCCC(=O)N(C)c1c(CC)nc2c(OCc3ccc(Cl)cc3Cl)cccn12`, for which the Potency was 20.6 µM (active). Turning to `COc1ccc(S(=O)(=O)NNC(=O)Nc2ccc(C)cc2)c(OC)c1`, the Potency entry is “inactive”. Under `O=C(CSc1ccccn1)N1CCN(S(=O)(=O)c2ccc(Cl)cc2)CC1` stands “inactive”. Under `Cc1cc(C(=O)CSc2nc(N)cc(=O)[nH]2)c(C)n1-c1cccc(F)c1` stands 7.31 µM (active); under `CN(C)CCCNC(=O)c1ccc2[nH]c3ccccc3c2c1`, “inactive”. Under `O=C(CN1C(=O)C2C3CCC(C3)C2C1=O)Oc1ccc2ccccc2c1` (stereo not given) stands “inactive”; under `CCOc1cc(/C=C(\C#N)c2nc(-c3cccs3)c(NC(C)=O)s2)ccc1O`, 2.31 µM (active). On to `CCOC(=O)CCCNC(=O)CN1C(=O)NC(CCc2ccccc2)C1=O` (stereo not given), for which the Potency entry is “inactive”. For `CC(=O)Nc1ccc(NC(=O)CCN2C(=O)C3CC=CCC3C2=O)cc1` (stereo not given) the value was “inactive”; for `CCNS(=O)(=O)c1ccc(CCC(=O)N2CCN(c3cc(Cl)ccc3C)CC2)cc1`, 13 µM (active). On to `CCOC(=O)c1nnn(-c2nonc2-n2cccc2)c1CN1CCC(C(=O)OCC)CC1`, for which the Potency is 18.4 µM (active). Under `O=C1C(=O)N(CCCO)C(c2ccccc2)/C1=C(\O)c1ccc(Br)cc1` (stereo not given) stands “inactive”. For `Cc1cc(C)cc(NC(=O)CSc2oc(-c3ccccc3)nc2S(=O)(=O)c2ccc(Cl)cc2)c1`, the Potency was 5.17 µM (active). Consider `COc1ccc(S(=O)(=O)NCC(c2ccco2)N2CCOCC2)cc1` (stereo not given), for which the Potency result is “inactive”. For `CCc1nc2ccc(C(=O)Nc3cc(-c4ccccc4)ccc3OC)cn2c1N(CC)CC(=O)N(C)C` the value was 14.6 µM (active). Under `CCCCN(CC)C(=O)c1c[nH]c2ccc(S(=O)(=O)Nc3cccc(OC)c3)cc2c1=O` stands “inactive”; under `Cc1ccc2sc(NNC(=O)c3ccc4c(c3)OCCO4)nc2c1C`, “inactive”; under `CN(C)/C=C(/C(=O)c1ccccc1)S(=O)(=O)c1ccc(Cl)cc1`, “inactive”. Turning to `O=C(C[C@H]1CC[C@H]2[C@@H](COC[C@H](O)CN2C(=O)c2ccccn2)O1)N1CCN(c2ccccc2)CC1`, the Potency entry is “inactive”. Under `O=C(NC1CC1)C1=C[C@H](c2coc3ccccc3c2=O)C[C@H](OCCCCO)O1` stands “inactive”; under `O=S(=O)(NC1CCCC1)c1ccc(-n2cnnn2)cc1`, “inactive”; under `CCn1c(SCC(=O)Nc2ccc3c(c2)OCCO3)nnc1-c1ccncc1`, “inactive”. For `Brc1ccc(-c2csc(N/N=C/c3cccnc3)n2)cc1` the value was “inactive”. For `O=C(COc1nsnc1N1CCOCC1)Nc1ccccc1Cl` the value was “inactive”; for `N#Cc1cccc(CSc2ncnc(N)n2)c1`, “inactive”.

Consider `O=C(NCC(=O)N1CCC2(CC1)NCCc1[nH]cnc12)c1ccc(Br)cc1`, for which the Potency entry is “inactive”. Under `CSc1ncc(Sc2ccccc2)c(C(=O)O)n1` stands “inactive”. Consider `CN(CCc1ccccn1)C(=O)c1ccc(OC2CCN(Cc3ccccn3)CC2)cc1`, for which the Potency result was “inactive”. Consider `COc1ccc(CCNc2ncnc3nc[nH]c23)cc1OC`, for which the Potency was 18.4 µM (active). Under `Cc1ccc(NC(=O)NC(=O)CSc2nnc(-c3ccc(OC(F)F)cc3)n2N)c(C)c1` stands “inactive”. For `Cc1ccccc1-n1cc(CNC(=O)C2CCC(=O)N(C3CC3)C2)cn1` (stereo not given) the value was “inactive”; for `CCc1nc(SCC(=O)NNC(=O)c2ccc(C)cc2)c2ccccc2n1`, “inactive”; for `CC1=CC2=NC(=O)/C(=C/c3coc4ccccc4c3=O)C(=N)N2O1`, “inactive”. Under `Cn1c(=O)c2c(ncn2CC(=O)N/N=C/c2cn[nH]c2-c2ccc(F)cc2)n(C)c1=O` stands “inactive”; under `COc1ccc(NC(=O)CCN2CCCC2)c(OC)c1`, “inactive”; under `CCc1nc2onc(C)c2c(=O)n1CC(=O)O`, “inactive”.

Turning to `Cc1c(S(=O)(=O)NCc2ccccc2)c(=O)n(C)c(=O)n1C`, the Potency result is “inactive”. For `COc1ccccc1OCCC(=O)OCC(=O)NCc1ccccc1`, the Potency entry is “inactive”. For `CCN(CC)CCN(C(=O)c1cc(Cl)sc1Cl)c1nc2cc3c(cc2s1)OCO3` the value was “inactive”; for `O=C(NC1CC(=O)N(c2ccccc2)C1)c1ccco1` (stereo not given), “inactive”; for `C[C@H]1CN([C@@H](C)CO)C(=O)c2cc(Br)cnc2O[C@H]1CN(C)S(=O)(=O)c1cccs1`, “inactive”. Under `Cc1ccc(N2CCN(c3ccc([N+](=O)[O-])cn3)CC2)c(C)c1` stands “inactive”. For `O=C(Nc1cc(C(F)(F)F)ccc1Cl)c1ccc2c(c1)CCN2S(=O)(=O)c1ccccc1` the value was 18.4 µM (active); for `Cc1ccc(S(=O)(=O)N(C)C)cc1NC(=O)c1ccccc1Br`, “inactive”. As for `CCCOc1ccc(N/C=C/C(=O)C(C)(C)C)cc1`, the Potency result was “inactive”. Regarding `COc1ccc(C(=O)NC2=NCCS2)c(OC)c1`, the Potency result is “inactive”. Under `COc1ccc(C2=NN(C(C)=O)C(c3ccccc3)C2)cc1` (stereo not given) stands “inactive”; under `COC(=O)c1ccc(CSc2nc3cc(Cl)ccc3o2)cc1`, “inactive”. For `O=C(O)c1ccccc1-c1ccccc1C(=O)NCc1cccnc1` the value was “inactive”; for `CCCCn1c(N)c(N(CCOC)C(=O)c2sc3ccccc3c2Cl)c(=O)[nH]c1=O`, “inactive”. For `COc1ccc(Br)cc1C1CC(=O)Nc2c1c(C)nn2-c1nc(C)cc(C)n1` (stereo not given) the value was 16.4 µM (active); for `Cc1ccc(S(=O)(=O)N(C)C)cc1NC(=O)COC(=O)/C=C/c1cccs1`, “inactive”; for `CCOc1ccc(N(CC(=O)Nc2ccccc2F)S(=O)(=O)c2c(C)[nH]c(=O)[nH]c2=O)cc1`, “inactive”.

`CC1(C(=O)NS(=O)(=O)c2cccc(F)c2)CCN1C(=O)c1cccc2ccccc12` (stereo not given): the Potency entry is “inactive”. As to `COc1ccc(-c2cn3nc(N4CCC(C(=O)Nc5cccc(C)c5C)CC4)sc3n2)cc1`, the Potency is 20.6 µM (active). In the case of `COc1ccccc1NC(=O)C(C)OC(=O)CC1CCCC1` (stereo not given), the Potency result was “inactive”.

Regarding `O=C(NCCCc1ccccc1)C1CCC(CNc2c(N3CCCCC3)c(=O)c2=O)CC1` (stereo not given), the Potency entry was “inactive”.
